The results in this text go back to paper PMC4336329 (PLoS ONE, 2015).

The whole screen tested about 310,000 compounds, of which about 2,200 (0.71%) showed an effect of 50% or more. Effects have a minus sign here. The entries come from a sample that favours strong results as a whole.

The target of this test is human ether-à-go-go-related gene (hERG) potassium channel (human, UniProt Q12809). Briefly: primary screen, population patch clamp on CHO cells stably expressing hERG; higher = less effect of the substance.
Chain of human ether-à-go-go-related gene (hERG) potassium channel (Q12809 whole entry, looked up): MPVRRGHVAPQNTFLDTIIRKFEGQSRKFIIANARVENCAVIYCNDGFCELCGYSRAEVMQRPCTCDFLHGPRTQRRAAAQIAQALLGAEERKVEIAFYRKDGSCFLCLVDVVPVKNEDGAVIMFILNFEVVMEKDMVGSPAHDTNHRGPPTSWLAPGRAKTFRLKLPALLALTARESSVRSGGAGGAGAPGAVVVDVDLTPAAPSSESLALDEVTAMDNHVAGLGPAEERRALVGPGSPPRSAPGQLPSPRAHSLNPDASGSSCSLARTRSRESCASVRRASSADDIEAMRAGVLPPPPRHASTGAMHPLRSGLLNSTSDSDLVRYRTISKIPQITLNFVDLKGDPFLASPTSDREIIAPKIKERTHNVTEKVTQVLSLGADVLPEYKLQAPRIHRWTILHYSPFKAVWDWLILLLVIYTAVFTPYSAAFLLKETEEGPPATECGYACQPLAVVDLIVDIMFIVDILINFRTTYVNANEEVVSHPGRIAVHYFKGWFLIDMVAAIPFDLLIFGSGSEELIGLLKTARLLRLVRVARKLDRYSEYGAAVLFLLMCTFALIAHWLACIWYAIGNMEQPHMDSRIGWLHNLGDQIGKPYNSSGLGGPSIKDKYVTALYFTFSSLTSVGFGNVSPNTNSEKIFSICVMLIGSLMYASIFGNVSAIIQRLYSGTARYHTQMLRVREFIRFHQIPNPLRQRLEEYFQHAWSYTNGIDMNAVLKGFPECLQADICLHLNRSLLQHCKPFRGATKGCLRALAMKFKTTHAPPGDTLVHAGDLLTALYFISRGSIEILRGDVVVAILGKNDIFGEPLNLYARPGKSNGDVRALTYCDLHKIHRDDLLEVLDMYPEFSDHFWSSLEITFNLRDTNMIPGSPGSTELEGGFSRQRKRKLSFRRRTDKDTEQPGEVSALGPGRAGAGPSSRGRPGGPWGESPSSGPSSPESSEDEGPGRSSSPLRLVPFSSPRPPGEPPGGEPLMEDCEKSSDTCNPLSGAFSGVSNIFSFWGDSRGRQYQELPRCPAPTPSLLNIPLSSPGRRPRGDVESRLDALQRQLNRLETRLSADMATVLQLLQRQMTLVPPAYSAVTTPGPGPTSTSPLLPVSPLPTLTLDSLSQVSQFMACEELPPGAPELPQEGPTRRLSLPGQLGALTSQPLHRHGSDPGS
In the case of `O=C(Cc1ccc(F)cc1)Nc1c(C(=O)N2CCN(c3ncccn3)CC2)oc2ccccc12`, the “hERG current change (%, negative = inhibition) at 1uM” value is -8.61%.
To `O=C(Cc1ccccc1)N1CCN(S(=O)(=O)c2ccc([N+](=O)[O-])cc2)CC1` belongs -24.6%.
Regarding `COc1cc2c(cc1OC)CN(CCC(C)c1ccc(Cl)cc1)CC2.O=C(O)/C=C\C(=O)O` (stereo not drawn), the “hERG current change (%, negative = inhibition) at 1uM” value is listed as -50.5%.
To `CC(C)n1c(/C=C/[C@H](O)C[C@H](O)CC(=O)[O-])c(-c2ccc(F)cc2)c2ccccc21.[Na+]` belongs 11.8%.
In the case of `Cc1ccc(C(=O)COC(=O)c2ccc3c(c2)C(=O)N(c2cccc4ncccc24)C3=O)cc1C` it was 4.09%; in that of `CN(C)S(=O)(=O)c1cc(NC(=O)CNCCN2CCOCC2)ccc1Cl.O=C(O)C(=O)O`, 7.62%; in that of `Cc1cc(O)c(C(C)C)cc1NS(=O)(=O)c1ccccc1`, 10.4%.
To `O=C(/C=C/c1ccccc1)N1CCCN(C(=O)/C=C/c2ccccc2)CC1` belongs -44%; to `Cc1cc(-c2ccccc2)nc2cc(C(=O)N(Cc3ccccc3)Cc3ccccc3)nn12`, -3.92%; to `CCOc1ccccc1CN1CCN(C/C=C/c2ccc(OC)cc2)CC1CCO` (stereo not drawn), -13.6%.
On to `Cc1ccc(C(=O)N[C@@H](C)CN2C3=NC[C@H](Cc4ccccc4)N3C[C@H]2Cc2ccc(O)cc2)cc1Br`, for which the “hERG current change (%, negative = inhibition) at 1uM” value is -68.1%.
To `CC(OC(=O)c1cccs1)C(=O)NC1CCCCC1C` (stereo not drawn) belongs -66.1%; to `O=C(N/C(=C/c1ccccc1)C(=O)N1CCOCC1)c1ccc([N+](=O)[O-])cc1`, -19.6%.
To `Cc1ccc(C2=NN(CC(=O)O)C(=O)CC2)cc1` belongs -9.99%; to `Cc1ccc(-c2csc(NC(=O)c3ccc(F)cc3)c2C(=O)O)cc1`, 16%; to `COc1ccc2[nH]c3c(=O)n(CCN4CCOCC4)cnc3c2c1`, 9.44%.
For `COc1ccc(O)c(C(=O)c2cc(C#N)c(=O)n(Cc3ccccc3)c2)c1`, the “hERG current change (%, negative = inhibition) at 1uM” value is reported as 8.35%.
In the case of `CN1CCN(C(=O)/C(=C\c2cccs2)NC(=O)c2ccco2)CC1` it was -65.2%; in that of `COc1ccc(C(=S)N2CCOCC2)cc1OC(=O)c1ccc([N+](=O)[O-])cc1[N+](=O)[O-]`, -63.1%.
For the compound `COc1ccc(C[C@H]2CN3C(=NC[C@@H]3C)N2CCNC(=O)CCC2CCCCC2)cc1`, the “hERG current change (%, negative = inhibition) at 1uM” value is -63.7%.
`Cc1ccccc1CN(C)CC(=O)Nc1ccccc1-c1ccccc1`: the “hERG current change (%, negative = inhibition) at 1uM” value is listed as -9.53%.
Regarding `COc1ccc(C(=O)OCCc2sc[n+](CC(=O)c3ccccc3)c2C)cc1.[Br-]`, the “hERG current change (%, negative = inhibition) at 1uM” value worked out at 9.69%.
In the case of `COc1ccc(S(=O)(=O)N2CCOCC2)cc1NC(=O)c1ccc(-n2nc(C)cc2C)cc1` it was 6.25%; in that of `CC1(C)Cc2c(cnn2-c2cccc(F)c2)C(NC(=O)c2ccc(=O)[nH]n2)C1` (stereo not drawn), -61.7%.
Regarding `Cc1ccc(N(CC(=O)NCC2CCCO2)C(=O)Cn2nnc(-c3cccs3)n2)cc1` (stereo not drawn), the “hERG current change (%, negative = inhibition) at 1uM” value is reported as 2.07%.
To `COc1cc(C(=O)NC2Cc3ccccc3C2)ccc1OC1CCN(C(C)=O)CC1` belongs 9.82%.
In the case of `Cc1cc(C(=O)NN=C(Cc2ccccc2)Cc2ccccc2)c(C)o1` it was 4.29%; in that of `COc1ccc(C2=NS(=O)(=O)N(C)C(C(=O)N3CCC(C(N)=O)CC3)=C2)cc1`, -8.49%.
To `COc1cccc(NC(=S)N2CCN(c3ccc([N+](=O)[O-])cc3)CC2)c1` belongs -9.45%; to `CCCCc1cc2c(s1)CCCC/C2=N/O`, 2.41%.
Consider `COc1ccc(NC(=O)/C=C/c2ccc(C)o2)cc1S(=O)(=O)N1CCOCC1`, for which the “hERG current change (%, negative = inhibition) at 1uM” value amounted to 3.88%.
In the case of `N=c1c2c(-c3ccccc3)c(-c3ccccc3)n(Cc3ccco3)c2ncn1Cc1ccccc1` it was -4.13%; in that of `CCCN(CCC)CCNC(=O)C1CC(=O)N(c2ccc(OC)cc2)C1c1ccc(OC)cc1` (stereo not drawn), -18.1%; in that of `CCOc1ccc(CCNC(=O)/C=C/c2ccco2)cc1OCC`, -170%.
To `Cc1ccc(C(=O)N2CCN(c3ccccc3)CC2)cc1NC(=O)c1ccco1` belongs 1.43%.
Regarding `O=C(COc1ccccc1Cl)NC(=S)Nc1ccc(CN2CCOCC2)cc1`, the “hERG current change (%, negative = inhibition) at 1uM” value worked out at 15.7%.
In the case of `Cc1ccc(-n2cccn2)c(CN2CCCC(C(=O)c3ccc4c(c3)OCO4)C2)c1` (stereo not drawn) it was -83.5%.
To `CCc1cc(=O)oc2cc(C)cc(OCC(=O)NCCCn3ccnc3)c12` belongs -7.42%.
For the compound `CC(C)OCCCNC(=O)COc1ccc2oc3c(c2c1)CCCC3`, the “hERG current change (%, negative = inhibition) at 1uM” value is given as 11.1%.
To `O=C(Nc1ccc(N2CCN(C(=O)c3cccs3)CC2)cc1)c1ccc([N+](=O)[O-])o1` belongs -15.8%.
To `CCN(CC)S(=O)(=O)c1cccc(C(=O)Oc2cccc(NC(=O)c3cccs3)c2)c1` belongs 7.05%.
To `Cc1c(CCOC(=O)c2ccccc2)sc[n+]1CC(=O)c1ccc(Br)cc1.[Br-]` belongs -82.8%; to `Cc1ccc(NC(=O)COc2ccccc2C(N)=O)cc1S(=O)(=O)N1CCCCCC1`, -0.137%.
Regarding `CCCCCCNC(=O)CC(NS(=O)(=O)c1ccc(NC(C)=O)cc1)C(C)C` (stereo not drawn), the “hERG current change (%, negative = inhibition) at 1uM” value stood at -0.978%.
To `CC(C)Oc1ccc(CCC(=O)N/N=C/c2ccc3c(c2)OCO3)cc1` belongs 16.1%; to `O=C(NCCCn1ccnc1)/C(=C/c1ccc(F)cc1)NC(=O)c1ccccc1`, -72.2%.
In the case of `Cc1csc2nc(CSc3nc4ccccc4o3)c(Br)n12` it was 15.9%.
`Cn1c(CCN2CCN(c3ccccn3)CC2)nc2cc(NC(=O)COc3ccc(Cl)cc3)ccc21`: the “hERG current change (%, negative = inhibition) at 1uM” value came out at 0.879%.
To `Cc1nnc(NC(=O)CSc2ccc(-c3ccc(Cl)cc3)nn2)s1` belongs 12.4%; to `Cc1ccccc1-n1cc(-c2ccc(Br)cc2)nc1SCC(N)=O`, 10.3%.
To `COc1cccc(OCC(O)CN2CCN(C(c3ccccc3)c3ccccc3)CC2)c1.Cl` (stereo not drawn) belongs 3.72%.
To `c1csc(-c2nnc(NC3CCCCC3)c3ccccc23)c1` belongs -40.8%.
As for `CC[n+]1c(/C=C/C=C/N(C(C)=O)c2ccccc2)sc2ccccc21.[I-]`, the “hERG current change (%, negative = inhibition) at 1uM” value is listed as -52.2%.
In the case of `O=c1cc2oc3cc(O)c(O)cc3c(-c3ccccc3[N+](=O)[O-])c-2cc1O` it was 8.61%; in that of `Cc1cc(OCC(=O)NCCCn2ccnc2)c2c(C)cc(=O)oc2c1`, 14.7%; in that of `O=C(CCCN1C(=O)/C(=C\c2cccs2)SC1=S)NNC(=O)c1ccncc1`, 4.39%.
Take `Cc1ccc(NC(=O)Cc2ccc([N+](=O)[O-])cc2)c(Br)c1`: the “hERG current change (%, negative = inhibition) at 1uM” value stood at 5.32%.
To `Cl.OC(COCc1ccc(Cl)cc1)CN1CCN(c2ccccn2)CC1` (stereo not drawn) belongs -24.9%.
In the case of `c1ccc(Cn2ncc3ccccc32)cc1` it was 10.6%; in that of `C=CCn1c(C2CC2)n[nH]c1=S`, 1.66%; in that of `CC(C)CC(=O)Nc1ccc2oc(-c3cccnc3)nc2c1`, 15.3%.
To `C[C@@H](C(=O)NCc1c(F)cccc1Cl)N1C(=O)N2CCc3c([nH]c4ccccc34)[C@@]2(C)C1=O` belongs 4.12%.
Regarding `C=CCOc1ccccc1CN1CCC(Oc2ccc(C(=O)N3CCCC3)cc2)CC1`, the “hERG current change (%, negative = inhibition) at 1uM” value is -19.5%.
In the case of `CCN1CCN(c2ccc(S(=O)(=O)N3CCOCC3)cc2NC(=O)/C=C/c2ccc([N+](=O)[O-])cc2)CC1` it was -50.5%; in that of `Cl.OC(COc1ccc(Br)cc1)CN1CCCC1` (stereo not drawn), 5.23%.
To `Cc1cccc(OCC(=O)N2CCN(C(=O)COc3ccc(Cl)cc3)CC2)c1` belongs -56.6%.
In the case of `CCOC(=O)c1c(C)[nH]c(C)c1C(=O)CSc1nc2ccccc2[nH]1` it was 13.8%; in that of `O=C(CN1CCN(C(=O)c2ccccc2)CC1)Nc1ncc(Br)cc1Br`, -84.9%.
Turning to `Cc1ccc(N2C(=O)C3C4CC(=O)C(c5ccccc54)C3C2=O)cc1` (stereo not drawn), the “hERG current change (%, negative = inhibition) at 1uM” value is reported as 4.46%.
In the case of `COc1ccc(-c2cc3ccc(OCC(=O)NCC4CCC(C(=O)O)CC4)cc3oc2=O)cc1` (stereo not drawn) it was 5.49%; in that of `O=C(CSc1ccc2nnc(-c3ccccn3)n2n1)NCc1ccc2c(c1)OCO2`, -65.8%; in that of `CCc1ccccc1NC(=O)CN1CCN(C(=O)C2CCN(C(=O)/C=C/c3ccccc3)CC2)CC1`, -74.5%.
To `FC(F)(F)C(Oc1nc(Nc2ccc(Cl)cc2)nc(N2CCOCC2)n1)C(F)(F)F` belongs 11.9%; to `CC(=O)c1ccc(N2CCCCCC2)c(F)c1`, 0.156%.
To `COc1ccc(Cn2c(-c3ccccc3)nc3c(c(=O)c4ccccc4n3C)c2=O)cc1` belongs -7.94%.
With `COc1ccc(CCN2CC(C(=O)N(C)CCOc3ccccc3)CCC2=O)cc1` (stereo not drawn), the “hERG current change (%, negative = inhibition) at 1uM” value turned out to be -34.3%.
For the compound `COc1ccc(NC(=O)CCn2ccnc2)c(OC)c1`, the “hERG current change (%, negative = inhibition) at 1uM” value came to 9.53%.
To `CCc1ccc(CNCc2cccnc2)cc1` belongs 9.07%.
For the compound `CN1CCN(c2cnn(-c3ccccc3)c(=O)c2Br)CC1`, the “hERG current change (%, negative = inhibition) at 1uM” value was found to be 13.2%.
In the case of `O=C(Nc1cnn(Cc2ccc(Cl)cc2)c1)C1CCCC1` it was -7.77%.
To `CN(C)CCCNC(=O)/C(=C\c1ccc(-c2ccc(Br)cc2)o1)NC(=O)c1ccccc1` belongs -82%; to `Cc1ccc(C(=O)Nc2nc3nc(-c4ccccc4)cc(=O)n3[nH]2)cc1`, 14.5%.
To `CCCCCCCCCCOC(=O)Cn1c(COc2ccccc2)[n+](C)c2ccccc21.[Cl-]` belongs -46.5%; to `O=C(CN1CCCC1=O)NC1C2CC3CC(C2)CC1C3` (stereo not drawn), 9.69%.
